The values below come from PubChem BioAssay (NCATS).

Experiment [1] deals with Zika virus NS2B-NS3 protease. Put plainly: Primary screen GU AMC qHTS for Zika virus inhibitors (AID 1347154). Further: nearly all actives have a fitted effect of over 70% in size. Summed up: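 Unlinked Zika NS2B hydrophilic domain–NS3 protease complex at 25 nM in 10 mM Tris-HCl pH 8.0, 0.01% Tween 20, with an AMC peptide substrate. Fluorescence change (340/450 nm) over 15 min at room temperature, normalized to controls, fitted to 4-parameter Hill.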
On the technique in general: In qHTS, concentration-response curves come from the screen itself.

Experiment [2] addresses Protein phosphatase 1D (Homo sapiens) (UniProt O15297). Put plainly: Rhodamine-PBP qHTS Assay for Modulators of WT P53-Induced Phosphatase 1 (WIP1) (AID 1347425). Summed up: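 Read-out: Rhodamine-PBP fluorescence (ex 525/em 598 nm) for released Pi, read each minute for 11 min after adding 10 uM VEPPL-pS-QETFS; signal taken as f1 minus pre-substrate f0. Enzyme 5 nM WIP1 with 1 hr room-temperature compound preincubation.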

Experiment [3] can be described thus: qHTS to identify inhibitors of the type 1 interferon - major histocompatibility complex class I in skeletal muscle: primary screen against the NCATS Pharmaceutical Collection (AID 1347407).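 Further: luminescence of HiBiT knocked into endogenous HLA-B as interferon-induced MHC class I level.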 Summed up:
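A qHTS format is used: 8-point, 1:5 compound series with 46 uM top final concentration, applied alongside 4 ng/ml IFN-beta to HLA-B*08:01-HiBiT knock-in myoblasts. Luminescence is measured after 24 h treatment.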

A short description of experiment [4]: Primary qHTS for inhibitors of La Crosse Virus (LACV) - induced cell death in SH-SY5Y cells (AID 1508616). Further: potency means the concentration at half of the fitted maximal effect. Summed up: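 Cytopathicity rescue screen: compounds pinned onto SH-SY5Y cells, which are then infected with LACV (MOI 0.01) and held 6 days at 37C. Percent activity is scaled between infected DMSO control and uninfected DMSO control.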
Experiment [5] concerns the target Protein phosphatase 1D (Homo sapiens) (UniProt O15297). Kind of experiment: RapidFire Mass Spectrometry qHTS Assay for Modulators of WT P53-Induced Phosphatase 1 (WIP1) (AID 1347424). Further: series mostly up to about 63 µM. Summed up:
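RapidFire MS readout of dephosphorylated VEPPL-S-QETFS product, with 1 uM isotope-labelled peptide standard. Reaction: 10 nM WIP1, 2 uM phosphopeptide substrate, 5 min, room temperature, after 1 h compound preincubation; stopped with 0.5% formic acid.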

A short description of experiment [6]: Confirmatory screen NINDS Rhodamine qHTS for Zika virus inhibitors (AID 1347161).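 Further: purified Zika NS2B-NS3 protease with linked NS2B cofactor domain and Rhodamine110 peptide substrate; series mostly up to about 110 µM; nearly all actives have a fitted effect of over 60% in size.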 In a few lines:
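Purified linked NS2B-NS3 protease (NS2B hydrophilic domain joined to NS3 protease by flexible linker), 25 nM in 10 mM Tris-HCl pH 8.0, 0.01% Tween 20. Compounds titrated, 15 min preincubation at room temperature; 1.5 microM Rhodamine110 substrate, FITC fluorescence change over 15 min.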

Experiment [7] in a line: Vero cells viability qHTS for Zika virus inhibitors (AID 1347167). In a few lines:
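qHTS titration; 24-48 h compound exposure, 37 degrees C/5% CO2; DMEM, 4% FBS; CellTiter Glo ATP luminescence.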

Experiment [8] can be described thus: qHTS to identify inhibitors of the type 1 interferon - major histocompatibility complex class I in skeletal muscle: primary screen against the NCATS Mechanism Interrogation Plate v5.0 (MIPE) Libary (AID 1347411). Further: potency means the concentration at half of the fitted maximal effect; nearly all actives have a fitted effect of over 65% in size. Summed up: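 HLA-B HiBit myoblasts, dexamethasone-free medium + 4 ng/ml IFN-b, 24 h compound, 11-pt 1:3 from 46 uM final. Readout: Nano-Glo HiBiT lytic luminescence after 10 min lysis, RT.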

The nature of experiment [9]: qHTS for inhibitors of adenylyl cyclases using a fission yeast platform: a pilot screen against the NCATS LOPAC library (AID 1347410). In a few lines:
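Inhibition of GNAS-stimulated AC9 activity in S. pombe was inferred from derepression of a PKA-repressed fbp1-GFP reporter, measured as cytometric fluorescence after 18 h at 30C with compounds at up to 57 µM.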

The nature of experiment [10]: Validation qHTS assay for inhibitors of Activation Induced Cytidine Deaminase (AID): UDG Counterscreen signal (AID 1347427). In a few lines:
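Fluorescence at 560 nm excitation, 665 nm emission reports UDG signal after 250 mM NaOH (2x) addition and 30 min. Enzymes (AID 1 uM, UDG 2 U/mL, at 4/3x) preincubated 10 min with compound, then 4 h with 4x 250 nM DJC20/DJC23 substrate at room temperature.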

For experiment [11], the target named is Single-stranded DNA cytosine deaminase (Homo sapiens) (UniProt Q9GZX7). Kind of experiment: Validation qHTS assay for inhibitors of Activation Induced Cytidine Deaminase (AID): AID signal (AID 1347429). Summed up:
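AID+UDG coupled FRET deamination; cpds up to 114 uM final; DJC20/DJC23 substrate, 4 hr RT; NaOH stop, 30 min RT; read Ex 540/Em 590.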

Experiment [12] has as its target Calcium and integrin-binding protein 1 (Homo sapiens) (UniProt Q99828). Put plainly: Confirmatory qHTS for Identification of Calcium Integrin Binding Protein 1 (CIB1) Competitor (AID 1508617). Further: nearly all actives have a fitted effect of over 65% in size. Summed up:
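Fluorescence polarization competition: CIB1-GST (1 uM final) in 5 mM HEPES pH 7.4, 125 mM NaCl, 5 mM CaCl2, 0.01% Tween20 preincubated 15 min RT with compound (up to 114 uM), then FITC-alphaIIb peptide (100 nM) added, 15 min RT.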

Molecules are shown by their SMILES. Inconclusive results are not listed. A call without a number means that no potency is given here. Calls of active or inactive are those of the source. The call rests on the fitted dose curve; in most records, active means well fitted curve in the direction sought with a large enough effect; inconclusive means small, poorly fitted or top-dose-only effect, or another doubt; inactive means no such curve, though single readings can be large; an effect the other way counts as inactive or inconclusive.

Chain of Protein phosphatase 1D (Homo sapiens) (O15297 whole entry, looked up): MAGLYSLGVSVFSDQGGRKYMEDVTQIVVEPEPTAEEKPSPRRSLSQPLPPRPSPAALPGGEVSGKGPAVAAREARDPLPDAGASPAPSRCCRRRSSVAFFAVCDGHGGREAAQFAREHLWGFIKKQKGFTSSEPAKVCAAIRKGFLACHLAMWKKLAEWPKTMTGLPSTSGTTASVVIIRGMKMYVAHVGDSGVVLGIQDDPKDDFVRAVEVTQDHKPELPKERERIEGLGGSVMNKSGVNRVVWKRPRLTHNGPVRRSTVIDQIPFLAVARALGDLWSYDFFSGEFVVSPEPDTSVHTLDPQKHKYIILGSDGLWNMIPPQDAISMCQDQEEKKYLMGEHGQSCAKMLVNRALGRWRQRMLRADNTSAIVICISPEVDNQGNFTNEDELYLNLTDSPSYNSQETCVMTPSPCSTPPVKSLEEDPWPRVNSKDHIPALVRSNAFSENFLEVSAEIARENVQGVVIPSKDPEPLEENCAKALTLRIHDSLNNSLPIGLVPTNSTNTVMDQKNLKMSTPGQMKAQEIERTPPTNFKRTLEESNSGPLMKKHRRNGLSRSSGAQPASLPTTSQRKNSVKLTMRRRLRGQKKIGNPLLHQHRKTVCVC
Chain of Calcium and integrin-binding protein 1 (Homo sapiens) (Q99828 whole entry, looked up): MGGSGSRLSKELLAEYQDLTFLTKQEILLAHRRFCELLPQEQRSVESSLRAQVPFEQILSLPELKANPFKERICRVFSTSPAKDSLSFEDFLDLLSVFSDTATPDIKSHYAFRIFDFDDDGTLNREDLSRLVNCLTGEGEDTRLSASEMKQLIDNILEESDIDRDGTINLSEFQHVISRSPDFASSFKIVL
Chain of Single-stranded DNA cytosine deaminase (Homo sapiens) (Q9GZX7 whole entry, looked up): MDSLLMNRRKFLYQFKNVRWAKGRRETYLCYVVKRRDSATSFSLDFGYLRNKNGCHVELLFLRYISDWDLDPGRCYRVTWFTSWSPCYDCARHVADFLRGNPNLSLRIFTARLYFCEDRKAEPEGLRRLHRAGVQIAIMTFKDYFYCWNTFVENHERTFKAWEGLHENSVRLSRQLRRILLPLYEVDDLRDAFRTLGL

Regarding `Cc1c(-c2ccc(O)cc2)n(Cc2ccc(OCCN3CCCCCC3)cc2)c2ccc(O)cc12`, the Potency entry in experiment [1] is “inactive”. Further, the result in experiment [2] was inactive.

For the compound `CC[C@H](NC(C)C)[C@H](O)c1ccc(O)c2[nH]c(=O)ccc12`, the Potency entry in [1], in [3] and in [4] was “inactive” throughout. Moreover, the result in [2] was inactive.

As for `N=C(N)c1ccc(OCCCCCOc2ccc(C(=N)N)cc2)cc1`, in [1], the Potency entry was “inactive”. Besides, the compound was called inactive in experiment [5] and in [2].

Consider `COc1cc(NCc2ccc3nc(N)nc(N)c3c2C)cc(OC)c1OC`, for which the Potency result in experiment [6], in [7] and in experiment [4] was “inactive” in each case. Moreover, in experiment [8], the Potency was 26200 nM (active). The compound was classed as inactive in experiment [2].

Turning to `COC(=O)Nc1nc2ccc(Sc3ccccc3)cc2[nH]1`, the Potency result in [1] is “inactive”. The call in experiment [2] was inactive. Moreover, in experiment [4], the Potency is 199 nM (active).

For `O=C(O)c1cccnc1`, the Potency entry in experiment [1] was “inactive”. In addition, the compound was classed as inactive in experiment [5] and in experiment [2].

As for `COC(=O)Nc1nc2ccc(S(=O)c3ccccc3)cc2[nH]1` (centres undefined), in experiment [1], the Potency entry was “inactive”. Moreover, the outcome in [2] was inactive. Also, the Potency in experiment [4] was 355 nM (active).

Turning to `CC(N)C12CC3CC(CC(C3)C1)C2` (centres undefined), the Potency entry in [1], in experiment [3] and in experiment [4] was “inactive” in each case. Moreover, in [2], the compound was called inactive.

`CN1CCN(c2c(F)cc3c(=O)c(C(=O)O)cn(CCF)c3c2F)CC1`: the Potency result in experiment [1] is “inactive”. In addition, the outcome in [2] was inactive.

Regarding `CCOc1cc(N)c(Cl)cc1C(=O)NCC1CN(Cc2ccc(F)cc2)CCO1` (centres undefined), the Potency entry in [1], in experiment [3] and in experiment [4] was “inactive” each time. The compound was called inactive in experiment [2].

Turning to `CNS(=O)(=O)Cc1ccc2[nH]cc(CCN(C)C)c2c1`, the Potency result in [3] and in experiment [4] was “inactive” in each case. Moreover, the result in experiment [5] and in experiment [2] was inactive.

In the case of `Cc1cccc(Nc2ccncc2S(=O)(=O)NC(=O)NC(C)C)c1`, the Potency result in [1] was “inactive”. In addition, the call in experiment [2] was inactive.

For the compound `Cc1ccc(S(=O)(=O)N[C@@H](Cc2ccccc2)C(=O)CCl)cc1`, the Potency entry in [1] was “inactive”. Further, the result in experiment [9], in [10] and in experiment [11] was inactive.

Regarding `Cc1ncc([N+](=O)[O-])n1CCO`, the Potency result in experiment [1] and in experiment [4] was “inactive” each time. The compound was classed as inactive in [5] and in experiment [2].

As for `Cc1noc(NS(=O)(=O)c2ccc(N)cc2)c1C`, in experiment [1], the Potency entry is “inactive”. Also, the compound was called inactive in experiment [5] and in [2].

For the compound `CO[C@@]12[C@H](COC(N)=O)C3=C(C(=O)C(C)=C(N)C3=O)N1C[C@@H]1N[C@@H]12`, the Potency result in experiment [1] and in experiment [4] was “inactive” in each case. Further, the compound was called inactive in experiment [2] and in experiment [12].
